Test results: PubChem BioAssay AID624169 (The Scripps Research Institute Molecular Screening Center, 2012)
Screen size: about 360,000 compounds; about 2,400 (0.67%) were called active. The sample as a whole holds a higher share of actives than the screen did. Unmarked numbers belong to inactive results.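 Rule for the calls: active = activation above a run cutoff, the mean activation of all tested compounds plus 3 SD (cut at about 14% in these data); inactive = the rest.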

Biological target: 5-hydroxytryptamine receptor 2A (Mus musculus) (UniProt P35363)
Sequence (P35363 whole entry, looked up): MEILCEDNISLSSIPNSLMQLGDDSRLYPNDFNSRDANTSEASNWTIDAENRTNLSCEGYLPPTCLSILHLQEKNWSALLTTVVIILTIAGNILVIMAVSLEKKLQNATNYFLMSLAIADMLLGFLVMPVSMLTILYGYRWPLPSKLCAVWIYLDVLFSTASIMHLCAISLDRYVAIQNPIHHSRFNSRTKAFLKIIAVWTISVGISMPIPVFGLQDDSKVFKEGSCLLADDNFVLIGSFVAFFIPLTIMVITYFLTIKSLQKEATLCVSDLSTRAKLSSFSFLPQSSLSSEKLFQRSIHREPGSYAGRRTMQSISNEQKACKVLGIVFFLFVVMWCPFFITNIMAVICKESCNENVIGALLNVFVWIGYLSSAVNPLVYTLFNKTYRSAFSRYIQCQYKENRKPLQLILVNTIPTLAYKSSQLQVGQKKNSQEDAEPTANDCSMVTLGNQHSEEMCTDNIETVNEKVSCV
Assay: activation of mouse 5-HT2A receptor – cell-based, luminescence, primary screen (AID 624169);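 note: 0% = plate median of compound wells and 100% = 30 µM serotonin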
Conditions: CHO-K1 mHTR2A beta-arrestin complementation, at 7.6 µM, hits give high values, percent of 30 µM serotonin response

Row | SMILES | activation
1 | Cc1cccc(C)c1Cn1c(C)c(C(=O)NCc2cccc(Cl)c2)sc1=O | 0.95%
2 | CCOC(=O)c1cccc(NC(=O)C2CCN(c3ncnc4c3nc3n4CCCCC3)CC2)c1 | -3.05%
3 | O=C(OCC(=O)N1CCOCC1)c1ccc2ccccc2c1 | 14.5% (active)
4 | Cc1noc(C)c1S(=O)(=O)N(CC(=O)NCc1ccc(Cl)cc1)c1ccc2c(c1)OCO2 | 10.9%
5 | CC(=O)Nc1ccc(OCC(O)CN2CCN(c3ccccc3Cl)CC2)cc1 (configuration not stated) | 2.24%
6 | COc1ccc(CNC(=O)c2ccc(NS(=O)(=O)c3ccc4[nH]c(=O)[nH]c4c3)cc2)cc1OC | 16.1% (active)
7 | Cc1ccc(S(=O)(=O)/N=C(\N)c2ccc(F)cc2)cc1 | 0.59%
8 | Cc1ccc(S(=O)(=O)N[C@H]2CCC[C@@H]2O)cc1 | 0.49%
9 | CC(C)(C)Oc1ccccc1Nc1nc(NCCO)nc(N2CCCC2)n1 | 23.9% (active)
10 | COc1cccc(OC)c1OCCN1CCN(C(=O)c2ccco2)CC1 | 14.4% (active)
11 | COCc1cc(C(C)=O)ccc1OC | 2.94%
12 | Cc1ccc(C(=O)N/C(=C/c2cccs2)C(=O)N2CCCCC2)cc1 | 19.9% (active)
13 | O=C1C=C(c2cccc(Cl)c2)C[C@@H](c2ccc(F)cc2)C1 | -0.66%
14 | CN(C)C(=O)c1nc2ccc(Cl)cn2c1CN1CCN(c2ncccn2)CC1 | 1.37%
15 | Cc1cc(C(=O)OCC(=O)N2c3ccccc3NC(=O)C2(C)C)c(C)n1-c1ccccc1 | 15.2% (active)
16 | O=C(c1ccc(Br)o1)N1CCN(CCOc2ccccc2)CC1 | -0.54%
17 | Cc1cc(O)c(C2(O)C(=O)Nc3ccccc32)cc1C (configuration not stated) | -4.53%
18 | COC(=O)c1ccccc1OCC(=O)N1CCN(c2ccc(Cl)cc2)CC1 | 3.93%
19 | CN1CCN(C(=O)/C(=C\c2cccs2)NC(=O)c2cccs2)CC1 | -0.61%

Row | SMILES | activation
20 | Cc1ccc(C(=O)N2CCN(C3CCCCC3)CC2)s1 | 7.15%
21 | CCCCN(C(=O)c1ccc(C)o1)c1c(N)n(CCCC)c(=O)[nH]c1=O | -12.3%
22 | CN1OC[C@@H]2CN[C@H](c3ccc(-c4ccccc4)cc3)C[C@@H]21 | -5.82%
23 | CC(C)c1nnc(NC(=O)CCC(=O)N2CCN(c3cccc(Cl)c3)CC2)s1 | 10.8%
24 | CCSCc1nc(N)nc(NCCc2ccccc2)n1 | -1.03%
25 | COc1ccc(C)cc1N(C(=O)Cn1nnc(-c2ccc(C)o2)n1)C(C(=O)NC1CCCC1)c1ccncc1 (configuration not stated) | -2.27%
26 | OC(COc1ccc(F)cc1Cl)CN1CCc2ccccc2C1 (configuration not stated) | -18.7%
27 | COC(=O)[C@@]1(Cc2ccc(F)cc2)[C@H]2c3cc(C(=O)N4CCCC4)n(Cc4ccc(OC(F)(F)F)cc4)c3C[C@H]2CN1C(=O)c1ccccc1 | 1.1%
28 | CCc1ccc2nc(Nc3ncc(C(C)=O)c(C)n3)nc(C)c2c1 | -1.39%
29 | O=C(Nc1cccc2cccnc12)c1ccc2sc([C@H]3C[C@H](O)[C@@H](CO)O3)nc2c1 | 16.7% (active)
30 | CSc1nsc(SCC(=O)Nc2cc(C(=O)O)ccc2C)n1 | 15.6% (active)
31 | COC(=O)[C@@H]1CCCN1C(=O)c1cc(COc2cccc3cccnc23)on1 | 2.24%
32 | CC(=O)c1sc(NC(=O)CCN2C(=O)C3CC=CCC3C2=O)nc1-c1ccccc1 (configuration not stated) | -2.19%
33 | C=C1C(=O)OC2C1CCC(C)=CCCC1(C)OC21 (configuration not stated) | 17.6% (active)
34 | O=C(OCCOc1ccccc1F)c1cc(S(=O)(=O)N2CCOCC2)ccc1F | -6.59%
35 | CCCCn1c(N)c(N(CCOC)C(=O)c2sc3ccccc3c2Cl)c(=O)[nH]c1=O | -2.4%
36 | CCCCNS(=O)(=O)c1ccc2nc(SCC(=O)Nc3cc(C)cc(C)c3)[nH]c2c1 | 12.2%
37 | Cc1ccc(/C=C/C(=O)OCC(=O)NCc2ccc(Cl)cc2)o1 | -2.51%
38 | COc1ccc(C)cc1NC(=O)CSc1nc(SC)ns1 | -0.61%

Row | SMILES | activation
39 | N#Cc1c(NC(=O)C2CCCO2)sc2c1CCCCC2 (configuration not stated) | 0.23%
40 | CCCOc1ccc(Cc2c(O)nc(N)[nH]c2=O)cc1C | 2.5%
41 | COC(=O)[C@]12CCCCC=C1N(Cc1ccc3c(c1)OCO3)C(=O)[C@H](CC(=O)NCc1cccs1)C2 | 7.05%
42 | CC(C)(C)NC(=O)Cn1cnc2cc([N+](=O)[O-])ccc2c1=O | -0.6%
43 | O=C(OCc1cn([C@H]2C[C@H](c3ccccc3)N(C(=O)c3cccs3)C[C@@H]2O)nn1)c1ccccc1 | 0.06%
44 | COC(=O)c1ccc(-c2c(-c3ccccc3)ncc3cc(OC)c(OC)cc23)cc1 | 6.54%
45 | COc1ccc(C(=O)C[n+]2ccc(C)cc2)cc1 | -0.16%
46 | CCc1ccc(N2CC(C(=O)Nc3ccc(S(=O)(=O)Nc4nccs4)cc3)CC2=O)cc1 (configuration not stated) | -3.72%
47 | CC1CCCCC1NC(=O)CCS(=O)(=O)c1ccc2c(c1)NC(=O)CO2 (configuration not stated) | 1.84%
48 | C=C1c2c(Cl)ccc(O)c2C(O)=C2C(=O)[C@]3(O)C(O)=C(C(N)=O)C(=O)[C@@H](N(C)C)[C@@H]3[C@@H](O)C12 (some centres not stated) | -1.23%
49 | CC(=O)c1ccc(OCC(=O)N(C)C2CCS(=O)(=O)C2)cc1 (configuration not stated) | 18.4% (active)
50 | COc1ccc(Cn2c(=O)sc3ccccc32)cc1OC | 8.35%
51 | Cc1cc(C=O)c(C)n1-c1ccc(NC2CCCCC2)c([N+](=O)[O-])c1 | 3.39%
52 | O=C(c1ccco1)N1CCN(Cc2cccc(C(F)(F)F)c2)CC1 | 11.3%
53 | COC(=O)CC(=O)N1CCN(c2ccc(Cl)c(Cl)c2)CC1 | 34.5% (active)
54 | CCOc1ccccc1NS(=O)(=O)c1cc2c3c(c1)C(C)C(=O)N3CCC2 (configuration not stated) | 5.3%
55 | Cn1c(=NC(=O)c2ccco2)sc2cccc(F)c21 | 2.52%
56 | COc1ccc(/C=N/NC(=O)C(C)N(c2ccc(OC)cc2)S(C)(=O)=O)cc1 (configuration not stated) | -1.2%
57 | Cc1ccc(S(=O)(=O)C2C(=O)NC3(C)CC2c2ccccc2O3)cc1 (configuration not stated) | -3.98%
